The source of these data is PubChem BioAssay.

Structures are written as SMILES. Unmarked numbers belong to inactive results. How the calls were made is not given here.

The subject of this assay is Aerobactin synthetase IucA (Klebsiella pneumoniae hvKP1). As to the kind of experiment: IucA enzyme inhibition, primary screen, biochemical, Spectrum library (AID 1346200).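 Further: 100% = wells without compound and 0% = wells lacking enzyme.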 The settings on record: malachite green pyrophosphate, A620, at 8 µM, hits give low values.
`O=c1c(-c2ccccc2)coc2cc(O)cc(O)c12`: the activity remaining is 109%.
To `CC(=O)O[C@H]1CC[C@@]2(C)C(C[C@@H](OC(C)=O)[C@]3(C)C2CC[C@@]2(C)[C@H](c4ccoc4)OC(=O)[C@H]4O[C@]423)C1(C)C` (stereo not given in full) belongs 82.9%; to `CC(=O)OCC(=O)[C@@]1(O)CCC2C3CCC4=CC(=O)CC[C@]4(C)[C@@]3(F)[C@@H](O)C[C@@]21C` (stereo not given in full), 91.4%; to `COC(=O)CCC(C)[C@H]1CCC2C3C(C[C@H](O)[C@@]21C)[C@@]1(C)CC[C@@H](O)C[C@H]1C[C@H]3O` (stereo not given in full), 105%.
Under `CCCCOc1ccc(CC(=O)NO)cc1` stands 80.8%; under `O=C(O)CN1C(=O)c2cccc3cccc(c23)C1=O`, 111%; under `CCC(=O)OC1[C@@H]2CC3=C4CC(=O)O[C@@H](c5ccoc5)[C@]4(C)CCC3C(C)(C2=O)[C@@H](CC(=O)OC)C1(C)C` (stereo not given in full), 121%.
To `CCN(CC)CCOC(=O)C(Cc1cccc2ccccc12)CC1CCCO1` (stereo not given) belongs 99.1%; to `CC1CCC(NC(=O)N(CCCl)N=O)CC1` (stereo not given), 106%; to `CN1C2CCC1CC(OC(=O)C(CO)c1ccccc1)C2` (stereo not given), 108%.
As to `Cc1cc(=O)c2c(O)cc(O)c(C)c2o1`, the activity remaining was 99.3%.
For `NC(N)=NS(=O)(=O)c1ccc(N)cc1`, the activity remaining was 98.6%.
Under `CC(=O)N[C@@H](CC(C)C)C(=O)O` stands 93.2%; under `O=c1c(O)c(-c2ccccc2)oc2ccc3occc3c12`, 104%; under `COc1c(O)cc(O)cc1O`, 116%.
